Source: PubChem
Rows were chosen to be rich in hits. Some 6% of all compounds tested hit in one or more screens of this group.
DRD3 antagonist = qHTS of D3 Dopamine Receptor Antagonist: qHTS; 360,000 compounds, 2.5% hits; D3R cells, DiscoveRx beta-arrestin luminescence, antagonist mode; stronger effect = lower value; D(3) dopamine receptor (Homo sapiens), P35462; max response, negative = inhibition, %; AID 652054, 2013; in the data active means max response below about -50%; inconclusive means no clear call, values can overlap the other calls; further: on the % scale 0 is the no-effect control and ±100 the full control effect
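Cells plated overnight at 1500 cells/well, then exposed to library compounds with dopamine controls for 90 minutes at 37 degrees C. DiscoveRx reagent added for 30–60 minutes at room temperature; luminescence read, quantitative HTS format.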
DRD3 agonist = qHTS of D3 Dopamine Receptor Agonist: qHTS | D(3) dopamine receptor (Homo sapiens), P35462 | AID 652048, 2013 | max activation, % | 410,000 compounds, 0.58% hits | D3R DiscoveRx beta-arrestin cells, luminescence, 90 min; in the data active means max activation above about 30%; further: 0% is about no effect
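Cells at 1500/well, incubated overnight, then treated with pinned compounds (dopamine as control) for 90 min at 37 degrees C. DiscoveRx reagent added for 30 - 60 minutes at room temperature; luminescence read.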
D1 antagonist = Antagonist of Human D 1 Dopamine Receptor: qHTS; D(1A) dopamine receptor (Homo sapiens), P21728; HEK293 TREx D1 cells, calcium flux, dopamine EC80; stronger effect = lower value; activity change, negative = inhibition, % at 10 µM; 360,000 compounds, 3.2% hits; AID 504652, 2011; in the data active means activity change below about -30%; further: on the % scale 0 is the no-effect control and ±100 the full control effect
Target sequence (P21728 whole entry, looked up): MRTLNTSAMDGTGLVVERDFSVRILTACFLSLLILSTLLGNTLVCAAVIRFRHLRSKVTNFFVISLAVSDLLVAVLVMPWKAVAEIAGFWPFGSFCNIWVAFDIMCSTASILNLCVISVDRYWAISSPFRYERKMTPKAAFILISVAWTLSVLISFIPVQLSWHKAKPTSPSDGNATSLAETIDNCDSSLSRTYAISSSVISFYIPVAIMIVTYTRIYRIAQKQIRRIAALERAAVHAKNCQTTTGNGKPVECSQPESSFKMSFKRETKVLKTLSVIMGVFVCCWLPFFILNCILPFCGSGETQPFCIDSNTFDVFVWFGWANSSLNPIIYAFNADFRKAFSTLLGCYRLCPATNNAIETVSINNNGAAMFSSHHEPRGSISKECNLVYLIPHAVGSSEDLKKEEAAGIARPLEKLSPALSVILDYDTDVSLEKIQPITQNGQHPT
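HEK293 T-REx cells expressing inducible, force-coupled D1 receptor; no-wash Ca dye, 30–90 min RT. Cmpd → 180 s read at 1 Hz → EC80 DA → 180 s read.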
D1 potentiator = Potentiators of Human D1 Dopamine Receptor: qHTS | potentiation, % at 10 µM | HEK293 TREx D1 cells, calcium flux, dopamine EC20 potentiation | 360,000 compounds, 0.036% hits | D(1A) dopamine receptor (Homo sapiens), P21728; in the data active means potentiation above about 30%; further: 0% is about no effect
D1 ag = Allosteric Agonists of the Human D1 Dopamine Receptor: qHTS; 360,000 compounds, 1% hits; HEK293 T-REx D1 cells, calcium flux, agonist mode; activation, % at 2 µM; D(1A) dopamine receptor (Homo sapiens), P21728; in the data active means activation above about 30%; further: 0% is about no effect
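Tetracycline-induced HEK293 TREx D1 cells, force-coupled to calcium signalling, were dye-loaded with a no-wash calcium kit. Compound was pin-added after a 10 s baseline. Fluorescence was read kinetically at 1 cycle/s for 180 s, with calcium rises flagged as agonism.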
* marks the source's active call; other numbers are inactive results; u = inconclusive; x = not tested or not shown.

SMILES | DRD3 antagonist | DRD3 agonist | D1 antagonist | D1 potentiator | D1 ag
O=C(OCc1ccccc1)N1CCc2ccccc21 | 13 | 5 | 6 | -6 | 2
O=C(NCCN1CCN(c2ccccc2)CC1)c1cccc(Cl)c1 | -56* | 24 | -8 | -5 | 4
CCOC(=O)c1nn2c(C(F)(F)F)cc(-c3ccc(OC)cc3)nc2c1Br | 20 | 2 | 23 | -6 | 35*
CCN(CC)c1ccc2c(C)c(Cl)c(=O)oc2c1 | -21 | -19 | 1 | 0 | 0
COC(=O)C(NC(=O)c1ccccc1C(=O)O)c1ccc2ccccc2c1 (stereo not drawn) | 24 | 5 | 3 | -1 | 6
Oc1ccc(COc2cccc3ccccc23)c2cccnc12 | x | x | 25 | 4 | 2
O=C(Nc1ccncc1)c1cn(-c2ccccc2)nc1-c1cccs1 | 25 | 0 | -49* | -24 | 17
N#Cc1ccc(OCC(O)CN2CCN(C(c3ccccc3)c3ccccc3)CC2)cc1 (stereo not drawn) | -54* | -24 | 3 | 20 | 5
COc1cc([N+](=O)[O-])cc(/C=N/NC(=O)C(C)Nc2cccc3ccccc23)c1O (stereo not drawn) | -84* | -26 | -6 | -6 | 2
CCOC(=O)c1c(CSc2ccc(CC)cc2)oc2ccc(O)c(CN(C)C)c12 | -64* | -8 | -15 | -10 | 45*
Cn1ccc2cc(-c3ccc4ncnc(NCc5cccnc5)c4c3)ccc21 | x | x | 4 | 0 | 2
CCNC1=C(Cl)C(=O)c2ccccc2C1=O | u | 3 | -36* | -3 | 7
CCn1cc(C(=O)O)c(=O)c2cc(F)c(N3CCNC(C)C3)c(F)c21 (stereo not drawn) | x | 8 | x | x | x
CC(C)Oc1ccc(C(CCN)C2CCCCC2)cc1 (stereo not drawn) | u | -9 | 40 | 12 | 102*
CC(=O)c1cccc(Nc2c3c(nc4ccccc24)CCC3)c1 | 2 | -6 | -3 | -4 | 1
COc1cc(CN(C(=O)COc2ccc(F)cc2)c2ccccn2)cc(OC)c1OC | x | 6 | 0 | 1 | 0
COc1ccccc1CCNC(=O)C(=O)c1cn(CC(=O)N2CCOCC2)c2ccccc12 | 1 | 4 | -3 | 0 | 0
Cc1ccccc1C(=O)N1CCc2ccccc2C1 | 21 | -7 | -6 | 8 | 49*
CC(C)(C)[C@H]1C=C(C(N)=O)O[C@@H](OCc2ccc(CO)cc2)C1 | 10 | 0 | -31* | 2 | -3
CCSc1nnc(-c2sc3nnc(-c4ccccc4)c(-c4ccccc4)c3c2N)o1 | 52 | 3 | -1 | 3 | 109*
COC(=O)c1ccc(CNCC(O)COc2ccc(-c3ccccc3)cc2)cc1 (stereo not drawn) | 3 | -14 | 13 | 7 | 11
CC(=O)OCc1cnc(C)c2oc(=O)c(C(=O)Nc3cccc(F)c3)cc12 | x | 1 | -46* | 1 | 0
Clc1ccc(CSc2nnc(-c3c[nH]c4ccccc34)o2)cc1 | -14 | -3 | -6 | -7 | 3
C=C(CN(C)C)C(=O)c1ccc2c(c1)OCO2 | -54* | -6 | x | x | x
O=C(O)c1ccc(S(=O)(=O)N[C@@H](Cc2ccc(O)cc2)C(=O)O)cc1 | x | x | -11 | -2 | 4
SMILES | DRD3 antagonist | DRD3 agonist | D1 antagonist | D1 potentiator | D1 ag
Cc1ccc(C(c2nnnn2C(C)(C)C)N2CCN(C3CCCC3)CC2)cc1 (stereo not drawn) | -92* | -16 | 4 | 10 | 1
CCCSc1nc2c(c(=O)[nH]1)C(c1ccc(F)cc1F)CC(=O)N2 (stereo not drawn) | x | 4 | -1 | 2 | 37*
CCCN(Cc1cc2cc(C)ccc2[nH]c1=O)C(=O)c1cccc(Cl)c1 | x | 10 | 1 | 0 | -1
OCC1(Cc2cccc(C(F)(F)F)c2)CCN(Cc2cc(F)cc(F)c2)CC1 | 6 | -10 | 8 | 5 | 0
CCc1ccc(N(C(=O)c2csnn2)C(C(=O)NC(C)(C)C)c2cccnc2)cc1 (stereo not drawn) | 6 | 15 | -6 | -1 | 1
COC(=O)c1cccc(NC(=S)NCc2ccc(Cl)cc2)c1 | -12 | 1 | 0 | -6 | 35*
CC(=O)N1CCN(CC(=O)Nc2c(Cl)ccc(C)c2Cl)CC1 | 0 | 5 | -1 | -1 | 4
COCCCNc1ncnc2c1c(-c1ccccc1)cn2-c1ccc(C)c(Cl)c1 | x | -8 | 11 | 2 | 2
CCCCn1nnc(NC(=S)NC(=O)c2ccc(-c3cccc(Cl)c3Cl)o2)n1 | -71* | -23 | 10 | 5 | 5
COc1ccc(CN2CCN(Cc3ccc4ccccc4c3)CC2)cc1OC | -76* | -49 | -1 | -11 | 7
Cc1cccc(OCC(O)CN2CCc3ccccc3C2)c1 (stereo not drawn) | -104* | -1 | 5 | -5 | 6
COc1ccc(Oc2ccc(C(F)(F)F)cc2NC(=O)c2ccc(C)cc2)cc1 | 46 | -9 | -8 | 5 | 31*
Cc1ccc(C)c(NC(=O)CN(C)C(=O)c2oc3c(Cl)cccc3c2C)c1 | 22 | 9 | 8 | 3 | 4
CN(C)S(=O)(=O)N1CCC(Oc2ccc(C(=O)NC3Cc4ccccc4C3)cc2)CC1 | 0 | 5 | -11 | -4 | 16
COc1ccc([N+](=O)[O-])c(S(=O)(=O)c2ccc(Cl)cc2)n1 | -95* | -10 | -5 | -3 | 2
CCCC(=O)N1CCCC1(C)C(=O)N(C)Cc1cccc2ccccc12 (stereo not drawn) | 6 | 0 | x | x | x
O=C(c1ccc([N+](=O)[O-])cc1)N1CCc2ccccc2C1 | 4 | 8 | -7 | -6 | 1
CCOC(=O)c1cc2c(N)c(C(=O)c3ccc(Br)cc3)sc2[nH]c1=O | -16 | -11 | 3 | -9 | 2
COc1cc2cc(c1Cl)N(C)C(=O)CC(OC(=O)C(C)N(C)C(C)=O)C1(C)OC1C(C)C1CC(O)(NC(=O)O1)C(OC)C=CC=C(C)C2 (stereo not drawn) | -15 | -11 | x | x | x
Cc1ccc(NCc2nnc(SCC(=O)NCc3ccco3)n2CC2CCCO2)cc1Cl (stereo not drawn) | -15 | 3 | 12 | -7 | 0
O=C(O)c1ccc(Nc2ncnc3c2cnn3Cc2ccccc2)cc1 | 6 | 5 | -46* | -1 | 6
CCC(=O)c1ccc(OCC(=O)OCC(=O)c2cc(C)n(C3CC3)c2C)cc1 | 1 | -3 | -5 | 0 | 12
O=C(CN1CCN(c2ccccc2)CC1)Nc1ccccc1C(F)(F)F | 14 | -19 | 0 | 0 | 2
COc1ccc(-c2sc(Nc3ccccc3)n[n+]2-c2ccccc2)cc1Br | -1 | 5 | -31* | 0 | 4
Cc1cnc(NC(=O)c2c(-c3ccccc3)noc2C)s1 | 8 | -2 | -34* | -6 | -1
O=C(O)CCCC(=O)Nc1cccc2cccnc12 | -10 | -7 | -95* | -8 | 0
